Abeta rescue: compounds reversing amyloid beta toxicity in yeast | Potency, µM (series often up to 46.1 µM), actives largely listed as activators | yeast expressing A-beta42, growth rescue, OD600, 48 h; response scale: 0% DMSO, 100% iron-clioquinol control | hit rate 0.063% among 410,000 | AID 1347071; further: nearly all actives have a fitted effect of over 55% in size
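Yeast A-beta toxicity model in growth medium with pinned compounds, 48 h at 30 C; growth read as absorbance at 600 nm. Normalized to FeCl3/clioquinol equimolar mix (positive) and DMSO (negative).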
FUS suppressor: FUS proteinopathy suppression in yeast. S. cerevisiae FUS-expressing, growth rescue, OD600, 24 h. Potency, µM (doses to about 76.6 µM), usual class: activators. hit rate 0.24% among 390,000. AID 1347120;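 further: plate controls were DMSO vehicle for no effect and reference control for full effect; nearly all actives have a fitted effect of over 55% in size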
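Yeast expressing FUS under galactose induction, OD 0.005 in 2% galactose medium; compounds in a dilution series, 24 h at 30C. Growth rescue by absorbance at 600 nm; CP55940 positive control, DMSO negative.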
TDP-43 yeast inh: TDP-43 toxicity inhibition in yeast | TDP-43 expressing yeast growth rescue, BacTiter-Glo, 24 h | Potency, µM (titrated, usually from 46.1 µM), without a hit: at the top dose growth rescue (activation), usual class: activators | hit rate 1.8% among 410,000; further: % of control where 0% means no effect; nearly all actives have a fitted effect of over 50% in size
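In this qHTS, compounds that restore growth of yeast expressing TDP-43 appear as activators. Cells (OD600=0.02, galactose medium, raffinose-pregrown) are incubated with compound 24 hr at 30 deg C and growth is quantified by BacTiter-Glo.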
aSyn yeast inh: inhibitors of alpha-synuclein toxicity in yeast. Yeast expressing alpha-synuclein, growth rescue, BacTiter-Glo, 24 h. Potency, µM (top dose mostly 46.1 µM), without a hit: at the top dose growth rescue (activation), usual class: activators. hit rate 0.14% among 370,000. AID 652106; further: % of control where 0% means no effect; nearly all actives have a fitted effect of over 65% in size
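Rescue of yeast growth: cells expressing toxic alpha-synuclein, induced in galactose at OD600 0.02, incubated with compound 24 h at 30 C. ATP luminescence quantified growth; inhibitors of toxicity appear as activators.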
* hit, by the source's call; i = inactive; ? = inconclusive; · = no result shown; [ ] = another dose, or the depositor's remark. In the library only some 2.1% were active in any assay of this set; here they are far more common. The call rests on the fitted dose curve; in most records, active means well fitted curve in the direction sought with a large enough effect; inconclusive means small, poorly fitted or top-dose-only effect, or another doubt; inactive means no such curve, though single readings can be large; an effect the other way counts as inactive or inconclusive. Potency means the concentration at half of the fitted maximal effect.

SMILES	Abeta rescue	FUS suppressor	TDP-43 yeast inh	aSyn yeast inh
Cn1c(SCc2ccc(Br)cc2)nnc1-c1cccs1	i	i	14.1µM*	8.9%
COc1cc(Nc2ncnc3onc(-c4ccc(Cl)cc4)c23)cc(OC)c1	i	i	16.9%	0.2%
CCOc1ccccc1CNCc1c(C(=O)O)c(C)n(Cc2ccc(Cl)cc2)c1C	i	i	-8.3%	·
CCN(c1ccccc1)C(CNS(=O)(=O)c1ccccc1)c1ccccc1 (stereo not drawn)	i	i	17.8µM*	·
COc1ccccc1C1=CC(=O)C[C@H](c2ccc3c(c2)OCO3)C1	i	i	?	1.7%
C(=C\c1ccnc2ccccc12)/c1ccc(N(Cc2ccccc2)Cc2ccccc2)cc1	·	·	·	-1.9%
CCOC(=O)CSc1nnc(CNc2ccc(Cl)cc2)n1Cc1ccccc1	i	i	14.1µM*	?
O=C(NCCc1ccccc1)C1C(=O)Nc2ccccc2C(=O)N1C1CCCCC1 (stereo not drawn)	i	i	?	12.6µM*
COc1ccc(NC(=O)c2oc3ccccc3c2NC(=O)Cc2coc3c(C)c(C)ccc23)cc1	i	i	15.3%	·
COc1ccc(S(=O)(=O)Nc2cc(Cl)ccc2OC)cc1	i	·	3.16µM*	24.5%
CCOC(=O)c1ccc(N2C(=O)C3C(C2=O)C(C(=O)c2ccc(Cl)cc2)N2CCCC32)cc1 (stereo not drawn)	i	12.6µM*	-1.1%	3.2%
COc1ccc(Cc2nnc(SCc3ccc([N+](=O)[O-])cc3)o2)cc1	i	i	17.8µM*	6.5%
CCOC(=O)c1ccccc1NC(=O)N1CCC(N2CCN(Cc3ccccc3)C(=O)C2=O)CC1	i	?	11.9%	·
Clc1ncnc2scc(C3COc4ccccc4O3)c12 (stereo not drawn)	i	i	17.8µM*	4.7%
CN(c1ccc(Cl)cc1)c1cc(=O)n(C)c2ccccc12	i	i	15.8µM*	4.2%
C[C@@H]1COC(=O)[C@H](NC(=O)OCC2c3ccccc3-c3ccccc32)C/C=C\C[C@@H](CC(=O)N(CCO)Cc2ccccc2)C(=O)N1	i	i	17.7%	-0.3%
COc1ccc(-c2n[nH]c(C)c2-c2cnn(-c3ccccc3)c2)c(O)c1	i	?	22.4µM*	12.8%
COc1ccccc1NC(=O)CCSc1nnc(-c2ccco2)o1	i	i	-5.1%	-3.1%
Cc1nnc(SCc2c(Cl)cccc2Cl)s1	i	i	15.8µM*	9.3%
CC(=O)c1ccc(NC(=O)c2sc(-n3nc(C)c(Cc4ccc5c(c4)OCO5)c3C)nc2C)cc1	i	i	12.9%	·
Cc1csc(Nc2ccc(Cl)cc2)n1	?	i	15.8µM*	-7.0%
COc1ccc(C2c3[nH]c4ccc(OC)cc4c3CCN2C(=O)Nc2ccccc2)cc1 (stereo not drawn)	i	?	20µM*	·
CCC(C)[C@H]1COCCS(=O)(=O)N1Cc1ccc(Br)cc1 (stereo partly drawn)	i	i	35.5µM*	11.2%
Clc1ccc2c(c1)c1cc(Cl)ccc1n2CN1CCOCC1	i	i	6.31µM*	-24.8%
CC(C)c1ccc(NC(=O)CS(=O)(=O)c2cccc3nsnc23)cc1	i	i	25.1µM*	?
SMILES	Abeta rescue	FUS suppressor	TDP-43 yeast inh	aSyn yeast inh
COc1cc(NC(=O)c2ccc3c(c2)OCCO3)ccc1NC(=O)c1cccs1	i	i	12.6µM*	-12.6%
Cc1noc(C)c1COc1ccccc1C(=O)N(C)Cc1ccc(C(C)(C)C)cc1	i	i	35.5µM*	4.9%
Cc1ccc(C2CC(c3cccs3)=NN2C(=O)CCl)cc1 (stereo not drawn)	i	i	12.6µM*	0.6%
COc1ccc(Cl)cc1NC(=O)CCc1ccccc1	i	i	8.91µM*	0.7%
Cc1cc(C)c(NC(=O)c2sc3nc4c(cc3c2N)C(=O)CC(C)(C)C4)c(C)c1	i	?	20µM*	-2.0%
Cc1cc(C(=O)CN2C(=O)C3CC=CCC3C2=O)c(C)n1-c1ccccc1 (stereo not drawn)	i	31.6µM*	-39.2%	?
O=C(COCc1ccccc1)N1CCC(Oc2cccnc2)CC1	·	i	·	·
Cc1cccc(CCNC(=O)CSc2nc3c([nH]2)c(=O)n(C)c(=O)n3C)c1	·	i	·	·
Cc1cccc2sc(NNC(=O)c3ccc4c(c3)OCCO4)nc12	?	i	35.5µM*	14.3%
CC1(C)CCC(=NNC(N)=S)CC1	i	·	-16.5%	1.0%
O=c1[nH]c(-c2ccco2)nc2sc3c(c12)CCCC3	i	·	17.8µM*	-6.8%
COc1ccc(CCNc2nc3ccccc3c3nc(-c4cccc(C)c4)nn23)cc1OC	i	i	14.7%	·
Cc1ccc(CSc2nnc(-c3ccccc3)n2Cc2ccco2)cc1	·	i	·	·
Cc1cccc2sc(NNC(=O)c3ccc(S(=O)(=O)N4CCCC(C)C4)cc3)nc12 (stereo not drawn)	i	?	5.62µM*	11.1%
CC(C)c1cnc2c(c1SCC(=O)Nc1ccc(OC(F)(F)F)cc1)c(=O)n(C)c(=O)n2C	i	i	17.9%	·
O=C(c1ccc(-c2ccc([N+](=O)[O-])cc2)o1)N1CCCCC1	i	i	12.6µM*	0.1%
CCc1ccc(NC(=O)CC2C(=O)N(c3ccc(Cl)cc3)C(=O)N2Cc2ccco2)cc1 (stereo not drawn)	?	?	4.2%	·
Fc1ccc(-c2cc(-c3nc(-c4ccccc4)no3)[nH]n2)cc1	i	i	0.0%	·
Cc1ccccc1-n1c2nc(=O)[nH]c(=O)c-2cc2c(Cl)cccc21	i	i	3.55µM*	·
CCc1nnc(NC(=O)c2ccc(S(=O)(=O)N3CCCC(C)C3)cc2)o1 (stereo not drawn)	?	i	?	22.4µM*
COc1ccc(N2CCN(C(=O)c3ccc4c(=O)n5c(nc4c3)CCCCC5)CC2)cc1	i	i	18.1%	-0.4%
Cc1ccc(S(=O)(=O)N2CCN(C(=O)Cc3ccccc3)CC2)cc1C	i	i	22.4%	-0.6%
O/N=C/c1ccn(-c2ccc(Br)cc2)c1	i	i	14.1µM*	-5.6%
CCCOc1ccc(C(=O)NCC2OCCc3ccccc32)cc1 (stereo not drawn)	i	i	?	-4.3%
COc1ccc(NC(=O)C(CC(C)C)NC(=O)C2CCCCC2)cc1 (stereo not drawn)	i	i	0.0%	·
Cc1cccc(NC(=O)Cn2c(=O)n(Cc3ccccc3)c(=O)c3oc4ccccc4c32)c1C	i	i	9.7%	·
Cc1ccc(CCNC(=O)CN2N=C(c3ccc(C)cc3)CCC2=O)cc1	i	i	?	·
COC(=O)c1ccc(Cl)cc1NC(=O)N1CCC(CN2CCC(C)CC2)CC1	i	i	-13.2%	·
COc1ccc(/C=N/NC(=O)c2ccoc2C)cc1COc1ccc(Cl)cc1	?	?	14.1µM*	15.0%
Cc1ccc(-n2cc3c(-c4cccc(Br)c4)nnc(C)c3n2)cc1	i	?	?	-0.1%

From PubChem BioAssay
